Measured values from PubChem BioAssay.
Active and inactive are the calls of the source.

What was measured:
[1] = compound effects on lung adenocarcinoma cell viability – A549, calcein-AM fluorescence, 48 h, basal, profiling panel (AID 1162); settings: higher = more signal
[2] = compound effects on differentiated 3T3-L1 adipocyte viability – cell-based, 3T3-L1 adipocytes, calcein-AM fluorescence, 48 h, basal, profiling panel (AID 1163); settings: 3T3-L1 adipocytes viability, higher = more signal
[3] = compound effects on hepatocellular carcinoma cell viability – HepG2, calcein-AM fluorescence, 48 h, basal, profiling panel (AID 1164); settings: higher = more signal
[4] = compound effects on multiple myeloma cell viability – MM1S, calcein-AM fluorescence, 48 h, basal, profiling panel (AID 1165); settings: higher = more signal;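 also: viability of MM1S multiple myeloma cells under basal unstimulated conditions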
[5] = calcein-AM signal in unstimulated myeloma cells – cell-based, calcein-AM fluorescence, 48 h, PK04 Diversity Set, profiling panel (AID 1166); settings: RPMI8226 myeloma viability, higher = more signal;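 also: cells grown under basal conditions without added stimulus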
[6] = JC-1 mitochondrial signal, unstimulated HepG2 cells – cell-based, JC-1 fluorescence, 24 h, 100 nL compound, profiling panel (AID 1167); settings: HepG2 mitochondrial potential, higher = more signal
[7] = JC-1 mitochondrial signal, unstimulated adipocytes – cell-based, JC-1 fluorescence, 3T3-L1 adipocytes, 24 h, 100 nL compound, profiling panel (AID 1168); settings: JC-1 mitochondrial fluorescence, higher = more signal, called active from +8 up or from −8 down
[8] = JC-1 mitochondrial signal, unstimulated myeloma cells – cell-based, JC-1 fluorescence, RPMI8226, 24 h, 100 nL compound, profiling panel (AID 1169); settings: JC-1 mitochondrial potential fluorescence, higher = more signal
[9] = JC-1 mitochondrial signal, unstimulated MM1S myeloma – cell-based, JC-1 fluorescence, 24 h, 100 nL compound, profiling panel (AID 1170); settings: MM1S mitochondrial potential, higher = more signal
[10] = resazurin metabolic signal in A549 cells – cell-based, resazurin fluorescence, 24 h, PK04 Diversity Set, profiling panel (AID 1171); settings: A549 viability, higher = more signal, called active from +8 up or from −8 down
Also: test concentration not given here.

COc1ccc([Si](C)(C)[C@@H]2[C@@H](CC(=O)N3CCC[C@H]3CO)O[C@]3(C(=O)N(Cc4cccc(N5C(=O)COc6ccccc65)c4)c4ccccc43)[C@H]2C)cc1
z-score [1]: -0.97 | z-score [2]: 0.441 | z-score [3]: -4.31 | z-score [4]: -2.96 | z-score [5]: -3.83 | z-score [6]: -1.81 | z-score [7]: -1.01 (inactive) | z-score [8]: -0.975 | z-score [9]: -2 | z-score [10]: -2.13 (inactive)

CC(c1ccccc1)C(O)C1C=CC2C(=O)N(C)C(=O)C2N1Nc1ccccc1 (stereo not given)
z-score [1]: -0.227 | z-score [2]: -0.856 | z-score [3]: 0.36 | z-score [4]: -2.65 | z-score [5]: -0.435 | z-score [6]: -0.624 | z-score [7]: -0.83 (inactive) | z-score [8]: 0.446 | z-score [9]: -0.527 | z-score [10]: -0.183 (inactive)

CC(=O)NCCCC[C@@H]1NC(=O)[C@@H]2C[C@H](C(=O)NCCCCCN)[C@H](c3cccc(OCCO)c3)N2C1=O
z-score [1]: 1.3 | z-score [2]: 0.749 | z-score [3]: 0.74 | z-score [4]: 0.151 | z-score [5]: 1.3 | z-score [6]: 0.0102 | z-score [7]: 0.608 (inactive) | z-score [8]: -0.721 | z-score [9]: -0.0434 | z-score [10]: 0.914 (inactive)

CC(CO)N1C(=O)[C@@H]2[C@H]3C(=O)OCC=C[C@H]3OC23C=CCN(Cn2nnc4ccccc42)C(=O)[C@@H]13 (stereo not given in full)
z-score [1]: -0.671 | z-score [2]: -0.948 | z-score [3]: -0.907 | z-score [4]: 0.07 | z-score [5]: -0.637 | z-score [6]: -1.23 | z-score [7]: -0.529 (inactive) | z-score [8]: 0.241 | z-score [9]: -0.226 | z-score [10]: -0.382 (inactive)

COCCOC(=O)N1C(=O)[C@@]2(c3ccccc31)[C@H](c1ccc(O)cc1)N1[C@H](c3ccccc3)[C@H](c3ccccc3)OC(=O)[C@H]1[C@@H]2C(=O)N1CCN(c2ncccn2)CC1
z-score [1]: -0.402 | z-score [2]: 1.26 | z-score [3]: -0.611 | z-score [4]: -0.62 | z-score [5]: -0.42 | z-score [6]: -0.238 | z-score [7]: -0.685 (inactive) | z-score [8]: 0.199 | z-score [9]: 0.0293 | z-score [10]: 0.233 (inactive)

CO[C@H]1O[C@H](CO)[C@@H](OC(=O)CCc2ccccc2)[C@@H]2OC(=O)[C@@H](Cc3ccccc3)C/C=C/C[C@H](Cc3ccccc3)C(=O)O[C@@H]12
z-score [1]: 1.7 | z-score [2]: 0.271 | z-score [3]: 0.514 | z-score [4]: -0.753 | z-score [5]: -0.711 | z-score [6]: 0.358 | z-score [7]: 0.669 (inactive) | z-score [8]: 0.578 | z-score [9]: -0.946 | z-score [10]: 1.2 (inactive)

CCOC(=O)[C@@H]1CCCCN1C(=O)C(=O)OC
z-score [1]: -0.856 | z-score [2]: -0.116 | z-score [3]: 0.0129 | z-score [4]: 0.143 | z-score [5]: 0.13 | z-score [6]: -0.684 | z-score [7]: -0.603 (inactive) | z-score [8]: -0.0109 | z-score [9]: 0.0743 | z-score [10]: -0.599 (inactive)

O=C1CS(=O)(=O)C(c2cccc([N+](=O)[O-])c2)N1c1ccccc1 (stereo not given)
z-score [1]: 1.02 | z-score [2]: 0.116 | z-score [3]: 1.46 | z-score [4]: 0.637 | z-score [5]: 1.22 | z-score [6]: 1.24 | z-score [7]: -0.662 (inactive) | z-score [8]: -0.141 | z-score [9]: 2.21 | z-score [10]: 0.0249 (inactive)

COCCCNC(=O)[C@@H]1c2ccccc2C(=O)N(C(C)C)[C@H]1c1ccc(CO)cc1
z-score [1]: 0.0112 | z-score [2]: 0.534 | z-score [3]: -0.244 | z-score [4]: -0.288 | z-score [5]: -0.0405 | z-score [6]: -0.106 | z-score [7]: -0.409 (inactive) | z-score [8]: -0.0966 | z-score [9]: 0.942 | z-score [10]: 0.167 (inactive)

COC(=O)[C@@]1(Cc2ccc(F)cc2)[C@H]2c3cc(C(=O)N4CCCC4)n(Cc4ccc(C)c(F)c4F)c3C[C@H]2CN1C(=O)c1ccccc1
z-score [1]: -0.858 | z-score [2]: -0.82 | z-score [3]: 0.97 | z-score [4]: -3.35 | z-score [5]: -3.35 | z-score [6]: 1.01 | z-score [7]: -1.02 (inactive) | z-score [8]: -0.59 | z-score [9]: -1.38 | z-score [10]: -0.718 (inactive)

CCC#CCN(Cc1ccccc1Br)[C@H](/C=C/C1CC1)[C@@H](O)Cc1ccccc1
z-score [1]: -0.382 | z-score [2]: 0.929 | z-score [3]: -0.713 | z-score [4]: -2.23 | z-score [5]: -3.31 | z-score [6]: -1.28 | z-score [7]: -0.611 (inactive) | z-score [8]: -0.774 | z-score [9]: -1.39 | z-score [10]: 2.76 (inactive)

NC(=O)NCC#Cc1ccc2c(c1)[C@]1(C(=O)N2)[C@H](c2ccccc2OCCO)N2[C@H](c3ccccc3)[C@H](c3ccccc3)OC(=O)[C@H]2[C@@H]1C(=O)NC[C@H](O)c1ccccc1
z-score [1]: 1.2 | z-score [2]: 0.37 | z-score [3]: -0.13 | z-score [4]: 0.493 | z-score [5]: 0.865 | z-score [6]: -0.159 | z-score [7]: 0.43 (inactive) | z-score [8]: 0.208 | z-score [9]: 0.359 | z-score [10]: 0.635 (inactive)

O=C1[C@H]2C=C(I)[C@H](C[C@@H]2OCCOCCO)[C@@]12CO2
z-score [1]: -0.461 | z-score [2]: -1.03 | z-score [3]: -0.773 | z-score [4]: -0.582 | z-score [5]: -0.537 | z-score [6]: -1.77 | z-score [7]: -0.473 (inactive) | z-score [8]: -0.196 | z-score [9]: -0.807 | z-score [10]: 0.323 (inactive)

C=CCNC(=O)[C@@H]1[C@H]2C(=O)O[C@H](c3ccccc3)[C@H](c3ccccc3)N2[C@H](c2ccc(O)cc2)[C@@]12C(=O)N(C(=O)OCCOC)c1ccc(C#CC3=CCCCC3)cc12
z-score [1]: 0.145 | z-score [2]: 0.725 | z-score [3]: 0.423 | z-score [4]: -2.13 | z-score [5]: -3.66 | z-score [6]: -1.9 | z-score [7]: 0.889 (inactive) | z-score [8]: -0.825 | z-score [9]: -0.627 | z-score [10]: -0.966 (inactive)
